# Screens (PubChem)
# This is a sample that favours compounds with a hit; in the whole collection about 9.2% have one here.
# FLuc modulator – inhibits or activates purified firefly luciferase, miR-21 counter-screen; Potency, µM (highest dose often 57.5 µM), for inactives: at the top dose activity change, negative = inhibition, most hits filed as inhibitors; 6.9% of 360,000 active; purified FLuc, Km substrates, luminescence inhibition; P08659;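 further: plate controls were vehicle for no effect and reference inhibitor for full effect; nearly all actives have a fitted effect of over 55% in size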
# Target sequence (P08659 whole entry, looked up): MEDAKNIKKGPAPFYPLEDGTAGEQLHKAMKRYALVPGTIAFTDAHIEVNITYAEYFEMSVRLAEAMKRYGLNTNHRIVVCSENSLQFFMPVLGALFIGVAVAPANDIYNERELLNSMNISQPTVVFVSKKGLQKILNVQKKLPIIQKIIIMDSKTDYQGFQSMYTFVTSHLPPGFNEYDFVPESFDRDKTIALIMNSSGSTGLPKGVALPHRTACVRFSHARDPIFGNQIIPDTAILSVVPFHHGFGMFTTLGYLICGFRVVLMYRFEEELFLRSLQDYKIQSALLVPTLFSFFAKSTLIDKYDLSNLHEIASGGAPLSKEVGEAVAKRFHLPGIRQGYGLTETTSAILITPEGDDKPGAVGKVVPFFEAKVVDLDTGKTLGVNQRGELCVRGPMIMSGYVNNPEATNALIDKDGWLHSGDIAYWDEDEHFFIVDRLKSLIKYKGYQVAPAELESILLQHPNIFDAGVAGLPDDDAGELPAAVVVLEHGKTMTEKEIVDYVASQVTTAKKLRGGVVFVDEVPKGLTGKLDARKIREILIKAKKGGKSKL
#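 Purified P. pyralis luciferase, 10 nM final, with Km-level 10 uM D-luciferin and 10 uM ATP in 50 mM Tris acetate pH 7.5, 10 mM Mg acetate, 0.01% Tween-20, 0.05% BSA; 6-point qHTS titration about 60 µM downward; luminescence read.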
# Rab9 prom act – activators of Rab9 promoter; Huh7 Rab9 promoter-luciferase reporter, luminescence, 24 h; AID 485297; 2.8% of 320,000 active; Potency, µM (titrated, usually from 9.22 µM), without a hit: at the highest dose activation, negative = inhibition, most hits filed as activators; further: % of control where 0% means no effect; nearly all actives have a fitted effect of over 60% in size
#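 Measured in stably transfected Huh7 cells bearing a Rab9 promoter–luciferase construct: 24 h compound treatment at 37 °C, followed by luminescence detection.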
# ELG1 DNA repair – ELG1-dependent DNA repair inhibition; HEK293T ELG1-luciferase reporter, luminescence, 16 h; DNA damage induced by 5-fluorouridine; Potency, µM (series often up to 46.1 µM), for inactives: top-dose activity change, negative = inhibition, usual class: inhibitors; 2.3% of 330,000 active; AID 504467; further: on the % scale 0 is the no-effect control and ±100 the full control effect; nearly all actives have a fitted effect of over 55% in size
#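 5-Fluorouridine DNA damage + compound/DMSO, 2,000 cells/well, 16 h, 37 °C/5% CO2. ONE-Glo, 30 min RT, luminescence. Readout = decrease in reporter signal.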
# ELG1 genotox – inducers of genotoxicity in HEK293T ELG1-luciferase cells; HEK293T ELG1-luciferase reporter, luminescence, 16 h; 1.3% of 330,000 active; AID 504466; Potency, µM (highest dose often 46 µM), inactives show at the top dose activity change, positive = activation, actives largely listed as activators; further: % of control where 0% means no effect; nearly all actives have a fitted effect of over 60% in size
#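 Screening used a luciferase reporter fused to human ELG1 in HEK293T cells. Luminescence was read on a CCD plate imager after 16 hr exposure and 30 min ONE-Glo incubation.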
# SMN2 splice up – enhancers of SMN2 splice variant expression; 2.8% of 210,000 active; Potency, µM (titrated, usually from 46.1 µM), for the others: top-dose activity change, positive = activation, hits mostly activators; HEK293 SMN2-luciferase splicing reporter, luminescence, 30-36 h; further: % of control where 0% means no effect; nearly all actives have a fitted effect of over 55% in size
#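 HEK293 cells carry an SMN2 minigene-luciferase reporter in which exon 7 inclusion puts luciferase in frame. Cells were seeded at 2000 cells/well, attached for 10-12 hours, then exposed to compounds for 30-36 hours at 37C before ONE-Glo luminescence.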
# NPC1 prom act – activators of NPC1 promoter. Huh7 NPC1 promoter luciferase reporter, 24 h. Potency, µM (top dose mostly 9.22 µM), for inactives: at the top dose activation, usual class: activators. 2.4% of 320,000 active; further: % of control where 0% means no effect; nearly all actives have a fitted effect of over 60% in size
#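 Readout is luciferase luminescence, reflecting NPC1 promoter activation in stably transfected Huh7 cells after 24 h compound exposure at 37 °C in reduced-serum medium with 10% FBS.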
# Active calls of the source: *; ? = inconclusive; . = not tested or not shown; [ ] = remark or other dose. The call rests on the fitted dose curve; in most records, active means well fitted curve in the direction sought with a large enough effect; inconclusive means small, poorly fitted or top-dose-only effect, or another doubt; inactive means no such curve, though single readings can be large; an effect the other way counts as inactive or inconclusive. Potency means the concentration at half of the fitted maximal effect.
SMILES,FLuc modulator,Rab9 prom act,ELG1 DNA repair,ELG1 genotox,SMN2 splice up,NPC1 prom act
Cc1ccccc1C(=O)Nc1sc2c(c1C(=O)O)CCC2,19µM*,-13%,-11%,-5%,5%,-1%
CCN(CC(=O)Nc1ccc2c(c1)OCCO2)C(=O)/C=C/c1ccc(OC)cc1OC,15µM*,18%,22%,?,.,14%
O=C(NNC(=O)c1ccccc1Br)c1ccncc1,-5%,6%,1%,5%,.,-2%
COc1ccc(/C=N/NC(=O)c2ccc(-c3ccccc3)cc2)cc1O,?,-5%,?,-3%,-6%,1%
CC(=O)Nc1ccc(S(=O)(=O)NCCC(=O)OCC(=O)c2cc(C)ccc2C)cc1,-2%,-2%,1%,4%,.,-3%
CCCCc1nnc(NC(=O)c2ccc(OCc3c(C)noc3C)cc2)s1,5%,-20%,?,1%,.,-16%
Cc1ccc2cc(/C=N/Nc3nc4ccccc4[nH]3)c(Cl)nc2c1,0.085µM*,0.63µM*,?,?,5µM*,2.8µM*
O=C(Nc1nc2ccccc2[nH]1)c1cccs1,4.8µM*,1.3µM*,?,?,3.5µM*,1.3µM*
Nc1c(N2CCN(c3ccccc3)CC2)c2ccccc2oc1=O,-2%,8%,18µM*,-32%,-30%,1%
Cc1ccc(-c2nnc(SCC(=O)N3CCCC3)o2)cc1C,15µM*,3.5µM*,?,?,11µM*,?
Cc1cc(C)cc(-n2c(C)cc(/C=N/NC(=O)CN(c3c(C)cccc3C)S(C)(=O)=O)c2C)c1,0%,-35%,-3%,-2%,17%,-1%
O=C(NC12CC3CC(CC(C3)C1)C2)c1cccc([N+](=O)[O-])c1,-11%,3%,-8%,-3%,.,2%
CC1CC(C)(C)NC(=S)N1CCCC(=O)Nc1ccc2c(c1)OCCO2 (stereo not given),27µM*,?,?,?,19%,0%
CC(=O)N1c2ccc(S(=O)(=O)N(C)CC(=O)Nc3ccccc3C)cc2CC1C (stereo not given),0%,-2%,16µM*,-7%,.,1%
Cc1ccc(NC(=O)c2ccc(OCC3CCCO3)cc2)cc1 (stereo not given),6µM*,2.5µM*,?,?,7.9µM*,2.2µM*
Cn1cnc([N+](=O)[O-])c1Sc1nc(N)nc2c1ncn2[C@H]1C[C@H](O)[C@@H](CO)O1,.,.,.,.,-28%[9.22 µM],.
Cc1ccccc1C1=NC(c2ccc(F)cc2F)ON1 (stereo not given),24µM*,24%,?,11µM*,35%,1%
CCCCOc1ccc(-c2nc(=S)[nH][nH]2)cc1,?,?,?,30%,10µM*,26%
C=CCOC(=O)C1=C[C@@H](c2ccc(C(F)(F)F)cc2)[C@H](CCCO)[C@@H](OCC)O1,3%,8%,-6%,-5%,.,-5%
CC(C)(C)c1ccc(OCc2cnc(Cl)s2)cc1,13µM*,?,?,?,3%,17%
Cc1cc(C)c(C#N)c(N2CCN(CCOc3ccc(Cl)cc3)CC2)n1,1%,?,18µM*,4%,-26%,0%
Cc1ccc2cc(/C=C/C(=O)c3ccco3)c(Cl)nc2c1,?,2.5µM*,?,?,.,?
COc1ccc(CNS(=O)(=O)c2ccc(-c3cc(C(F)(F)F)on3)s2)cc1OC,-12%,.,.,.,.,.
Nn1c(SCC(=O)NCCC2=CCCCC2)nnc1C(F)(F)F,2%,0%,0%,-2%,-25%,-1%
O=C(Nc1ccccc1C(=O)NCC1CCCO1)c1ccco1 (stereo not given),4%,-6%,-8%,0%,26%,0%
SMILES,FLuc modulator,Rab9 prom act,ELG1 DNA repair,ELG1 genotox,SMN2 splice up,NPC1 prom act
CCNc1ccc(Br)cc(C(=O)/C=C/c2c(Cl)cccc2Cl)c1=O,0%,1%,?,-8%,-110%,0%
CCc1ccc(OCC(=O)Nc2ccc3c(c2)OCCO3)cc1,19µM*,0%,?,15%,.,3%
O=C(O)c1cc(N/N=C2/CC(c3ccccc3)Oc3ccccc32)ccc1Cl (stereo not given),27µM*,5%,?,10%,-3%[1.84 µM],-1%
CCC(=O)NNC(=O)CCC(=O)Nc1ccccc1,-3%,-1%,?,2%,?,-2%
CC(C)(C)OC(=O)C[C@H]1C/C=C\C[C@H](CC(=O)N(CCO)Cc2ccccc2)C(=O)N[C@@H](c2ccccc2)COC1=O,.,.,8.2µM*,-7%,.,.
O=C(c1ccc(Cl)c(S(=O)(=O)NCc2ccccc2)c1)N1CCN(c2ccccn2)CC1,-1%,0%,23µM*,-7%,-25%,-5%
Cc1ccc(NC(=O)Cc2c(O)c3ccccc3[nH]c2=O)c(C)c1,17µM*,0%,1%,-1%,.,1%
COc1ccc(NC(=O)NC2CCCc3ccccc32)cc1 (stereo not given),-3%,10%,-7%,1%,.,9%
O=C(C1CCN(c2nnc(-n3cccc3)s2)CC1)N1CCN(Cc2ccc3c(c2)OCO3)CC1,-2%,-13%,?,-1%,-84%,-6%
COc1ccc(CNC(=O)C(C#N)c2nc3ccccc3nc2N2CCCC2)cc1 (stereo not given),1%,2%,5.8µM*,0%,-19%,1%
COc1ccc(-c2sc3ccccc3c2/C=C/c2ccncc2)cc1,.,.,?,-1%,.,.
Cc1ccccc1NC(=O)c1sc2nc3n(c(=O)c2c1C)CCC3,-3%,.,.,.,.,.
COc1ccccc1C(=O)Nc1cccnc1,-2%,0%,5%,3%,.,-6%
N#Cc1c(NC(=O)c2ccco2)sc2c1CCC2,-1%,5%,?,-1%,.,-6%
Cc1ccccc1C(=O)Nc1cccc(-c2ccc3nncn3n2)c1,-15%,15%,?,0%,9%,-3%
COc1cccc(OCc2cc(C(=O)N3CCN(c4ccccc4O)CC3)no2)c1,12µM*,3.2µM*,?,?,.,2.8µM*
O=C(NCC(c1ccco1)N1CCCC1)c1ccccc1Sc1ccc(C(F)(F)F)cc1[N+](=O)[O-] (stereo not given),0%,-19%,4%,-7%,.,-4%
CCOc1ccccc1NC(=O)CCNC(=O)c1ccc(Cl)cc1,-5%,-1%,-3%,1%,-5%,0%
COc1ccccc1C(=O)NC(C(=O)NCCc1nc2ccccc2[nH]1)=C(C)C,-6%,-7%,4%,-2%,.,-1%
CCOc1ccc2nc(N3CCC(C(=O)NCCCN4CCOCC4)CC3)sc2c1,8.5µM*,3.5µM*,?,?,.,?
COCCCNC(=O)c1sc2nc3n(c(=O)c2c1C)CCC3,4%,.,.,.,.,.
CC1=CC(C)(C)N(C(=O)CNC2CCCCC2)c2cc(C)ccc21,1%,-12%,-3%,-11%,.,-5%
CCOC(=O)c1oc2c(c1C)/C(=N/O)CCC2,?,26%,?,?,22µM*,?
O=C(NCCc1ccccc1)/C(=N\O)c1ccccc1,15µM*,4µM*,?,?,?,3.2µM*
CCC(C)NC(=S)N(CCc1ccccc1)Cc1cc2cc(OC)c(OC)cc2[nH]c1=O (stereo not given),-1%,-2%,6.5µM*,-6%,7%,1%
